Screens as filed in PubChem BioAssay.
TNF death inh: inhibitors of TNF-alpha triggered necroptosis, primary screen, cell-based, Jurkat FADD-/-, single concentration; Jurkat FADD-/- TNF necroptosis rescue, ATP luminescence, 24 h; 0 = TNF only, 100 = no-TNF cells; activation (protection from cell death), % at 10 µM; hit rate 0.068% among 220,000;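 active = activation, meaning protection from cell death, of at least 50% relative to plate controls; inactive = activation below 50%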;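 note: necroptosis triggered by 40 ng/mL TNF-alpha added together with compound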
Mcl1-Bid inh: Mcl-1/Bid binding inhibitors, primary screen, biochemical, TR-FRET, 1536-well. Induced myeloid leukemia cell differentiation protein Mcl-1 (Homo sapiens), Q07820. TR-FRET Mcl-1/Bid-Dy647 peptide binding. inhibition, % at 21.7 µM. hit rate 0.97% among 220,000. AID 1021, 2008;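 active = compounds that cut the binding signal by more than half at the single screening dose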;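 note: His-tagged Mcl-1 with europium anti-His antibody binding Bid BH3 peptide; 0% = Mcl-1 plus peptide wells and 100% = peptide-only wells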
Target sequence (Q07820 whole entry, looked up): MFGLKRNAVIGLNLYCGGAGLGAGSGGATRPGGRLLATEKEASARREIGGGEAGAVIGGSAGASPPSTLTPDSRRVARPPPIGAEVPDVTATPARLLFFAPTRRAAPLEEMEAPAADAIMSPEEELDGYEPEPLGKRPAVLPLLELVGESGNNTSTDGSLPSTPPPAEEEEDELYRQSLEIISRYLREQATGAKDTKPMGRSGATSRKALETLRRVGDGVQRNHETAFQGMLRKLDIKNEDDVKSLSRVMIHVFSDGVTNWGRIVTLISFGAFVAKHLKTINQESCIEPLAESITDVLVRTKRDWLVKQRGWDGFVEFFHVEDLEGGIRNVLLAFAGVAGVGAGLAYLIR
Bim-Mcl-1: inhibitors of Bim peptide binding to Mcl-1, primary screen, biochemical, bead-based flow cytometry, multiplex. Induced myeloid leukemia cell differentiation protein Mcl-1 (Homo sapiens), Q07820. Bim peptide-Mcl-1 binding. inhibition, % at 10 µM. hit rate 0.1% among 190,000. AID 1009, 2008; in the data active = inhibition above about 40%;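 note: 0% = no compound tracer wells and 100% = peptide blocker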
zVAD death inh: inhibitors of zVAD-triggered necroptosis, primary screen, L929 cells; viability rescue, % at 10 µM; L929 zVAD necroptosis rescue, ATP luminescence, 24 h; with zVAD 60 µM; hit rate 0.38% among 220,000;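 active = activation, scaled between plate controls, above about 75%, limit read from the data; inactive = activation under that limit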;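 note: 0% = zVAD with DMSO and 100% = DMSO alone without zVAD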
MCL1-BIM inh: inhibitors of MCL1 binding to BIM-BH3, primary screen, biochemical, fluorescence polarization; hit rate 0.68% among 320,000; Induced myeloid leukemia cell differentiation protein Mcl-1 (Homo sapiens), Q07820; GST-MCL1 / FITC-Bim-BH3 fluorescence polarization; inhibition, % at 10.9 µM;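 active = inhibition above the mean inhibition of all tested compounds plus 3 SD, set per campaign, cut at about 40% in these data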;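 note: 0% = DMSO wells and 100% = unlabeled Bim-BH3 peptide control; higher means more loss of mP so more displacement of Bim peptide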
Mcl1-Noxa inh: Mcl-1/Noxa binding inhibitors, primary screen, biochemical, TR-FRET, 1536-well; Induced myeloid leukemia cell differentiation protein Mcl-1 (Homo sapiens), Q07820; TR-FRET Mcl-1/Noxa peptide binding, 2 h; hit rate 1.5% among 220,000; AID 1022, 2008; inhibition, % at 21.7 µM;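 active = compounds that cut the protein-peptide binding signal by more than 50% relative to plate controls in a single-dose test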;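 note: His-tagged Mcl-1 with rhodamine Noxa BH3 peptide and terbium anti-His antibody; 0% = Mcl-1 plus Noxa peptide wells and 100% = peptide-only wells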
Active calls of the source: *. Sampled rows, rich in hits. Any-hit rate of the full collection: about 2.4%.

COc1ccc2c(c1)CC1(CN2C)C(=O)NC(=O)N(CCc2ccccc2)C1=O (centres undefined) was read as TNF death inh 0, Mcl1-Bid inh -13, Bim-Mcl-1 -3, zVAD death inh 0, MCL1-BIM inh 21 and Mcl1-Noxa inh 31.
Screening N/C(=N\[N+](=O)[O-])N1CCN(C(=O)c2ccccn2)CC1 returned MCL1-BIM inh 4.
For COc1cccc(-n2c(/C=C/c3ccc(O)c(O)c3)nc3ccccc3c2=O)c1 the results were TNF death inh -3, Mcl1-Bid inh -6, Bim-Mcl-1 -1, zVAD death inh 11, MCL1-BIM inh 11 and Mcl1-Noxa inh 56*.
NC(=O)CS(=O)C(c1ccccc1)c1ccccc1 (centres undefined) was read as Mcl1-Bid inh 0, Bim-Mcl-1 -1 and Mcl1-Noxa inh 9.
For COC(=O)C(O)(c1c[nH]c2ccccc12)C(F)(F)F (centres undefined) the results were TNF death inh 1, Mcl1-Bid inh -10, Bim-Mcl-1 -1, zVAD death inh 0, MCL1-BIM inh 1 and Mcl1-Noxa inh 4.
For Cc1cccc(N2C(=O)/C(=C/N3CCN(C(=O)c4ccco4)CC3)C(=O)NC2=S)c1 the results were TNF death inh -2, Mcl1-Bid inh -27, Bim-Mcl-1 -5, zVAD death inh 0, MCL1-BIM inh -16 and Mcl1-Noxa inh 62*.
Screening CN(C)[C@@H]1C(=O)C(C(N)=O)=C(O)[C@@]2(O)C(=O)C3=C(O)c4c(O)cccc4[C@@](C)(O)[C@H]3[C@H](O)[C@@H]12 returned TNF death inh -1, Mcl1-Bid inh 72*, Bim-Mcl-1 3, zVAD death inh 0, MCL1-BIM inh active and Mcl1-Noxa inh 111*.
C=CCN1C(=O)NC(=O)/C(=C\c2ccc(-c3ccccc3[N+](=O)[O-])o2)C1=O was read as TNF death inh -2, Mcl1-Bid inh -52, Bim-Mcl-1 -8, zVAD death inh 17, MCL1-BIM inh 29 and Mcl1-Noxa inh 15.
`CC(C)(C)C(O)C(Oc1ccc(Cl)cc1)n1cncn1` (centres undefined) gave TNF death inh 0, Mcl1-Bid inh 76*, Bim-Mcl-1 -2, zVAD death inh 0, MCL1-BIM inh 8 and Mcl1-Noxa inh 2.
For COc1ccc(-c2cc(=O)oc3c(C)c(OC(C)C(=O)N4C[C@H]5C[C@@H](C4)c4cccc(=O)n4C5)ccc23)cc1 (some centres undefined) the results were MCL1-BIM inh -11.
`Cc1ccc(N2C(=O)NC(=O)/C(=C/c3cnc(-c4ccccc4)nc3)C2=O)cc1C` gave TNF death inh -1, Mcl1-Bid inh 20, Bim-Mcl-1 -1, zVAD death inh 0, MCL1-BIM inh -10 and Mcl1-Noxa inh 75*.
Cc1ccc2c(c1N)C(=O)c1ccccc1C2=O was read as MCL1-BIM inh 42*.
`Nc1ccc2c(c1)Cc1ccccc1-2` gave TNF death inh -2, Mcl1-Bid inh -51, Bim-Mcl-1 0, zVAD death inh 3, MCL1-BIM inh -1 and Mcl1-Noxa inh 54*.
`COC(=O)C1=C(c2c(C)noc2C)C[C@@H]2CC[C@H]1N2C(=O)NCc1ccc(F)cc1` gave MCL1-BIM inh -2.
Screening COc1cc2c(cc1O)C[C@H]1NCCc3cc4c(c-2c31)OCO4 returned TNF death inh -7, Mcl1-Bid inh -28, Bim-Mcl-1 6, zVAD death inh 62, MCL1-BIM inh 24 and Mcl1-Noxa inh 79*.
For CN1C(=O)c2ccccc2Sc2ccc(C(=O)N3CCC4(CC3)OCCO4)cc21 the results were TNF death inh -2, Mcl1-Bid inh -4, Bim-Mcl-1 0, zVAD death inh 0, MCL1-BIM inh 4 and Mcl1-Noxa inh 16.
Screening CN(C)[C@@H]1C(=O)C(C(N)=O)=C(O)[C@@]2(O)C(=O)C3=C(O)c4c(O)ccc(Cl)c4[C@@](C)(O)[C@H]3C[C@@H]12 returned MCL1-BIM inh 14.
`COc1cc(C)c(CNCCc2c[nH]c3ccccc23)cc1C` gave MCL1-BIM inh -7.
For O=C1NC(=S)N(Cc2ccco2)C(=O)/C1=C\c1cccs1 the results were TNF death inh -1, Mcl1-Bid inh 97*, Bim-Mcl-1 2, zVAD death inh -1 and Mcl1-Noxa inh 97*.
For COc1ccccc1/C=C1\C(=O)NC(=S)N(c2ccccc2)C1=O the results were MCL1-BIM inh 14.
CCC(C)N1C(=O)NC(=O)C2(Cc3c(ccc4ccccc34)N(C)C2)C1=O (centres undefined) was read as TNF death inh -7, Mcl1-Bid inh -105, Bim-Mcl-1 2, zVAD death inh 0, MCL1-BIM inh 13 and Mcl1-Noxa inh 59*.
Screening CCOC(=O)c1ccc2[nH]c(-c3ccc(S(=O)(=O)F)cc3)cc(=O)c2c1 returned TNF death inh -10, Mcl1-Bid inh 3, zVAD death inh -1, MCL1-BIM inh -6 and Mcl1-Noxa inh 14.
For CC(C)C1(C)N=C(c2ncccc2C(=O)O)NC1=O (centres undefined) the results were TNF death inh -1, Mcl1-Bid inh 85*, Bim-Mcl-1 -1, zVAD death inh 0, MCL1-BIM inh 7 and Mcl1-Noxa inh 2.
For CC1CN2c3ccc([N+](=O)[O-])cc3CC3(C(=O)N(C)C(=O)N(C)C3=O)C2C(C)O1 (centres undefined) the results were TNF death inh 2, Mcl1-Bid inh -31, zVAD death inh 1, MCL1-BIM inh -1 and Mcl1-Noxa inh 5.
`CCOC(=O)c1cc(C(O)(C(=O)OC)C(F)(F)F)c(/N=C/N(C)C)o1` (centres undefined) gave TNF death inh -1, Mcl1-Bid inh -23, Bim-Mcl-1 0, zVAD death inh 0, MCL1-BIM inh 4 and Mcl1-Noxa inh 86*.
Screening COC(=O)C1C2c3ccccc3OC1(C)N=c1s/c(=C/c3cnn(C)c3C)c(=O)n12 (centres undefined) returned TNF death inh -2, Mcl1-Bid inh -8, Bim-Mcl-1 64*, zVAD death inh 0, MCL1-BIM inh -3 and Mcl1-Noxa inh 9.
`CN(C)c1ccc(NC(=O)CN2C(=O)CN=C(c3ccccc3)c3cc(Cl)ccc32)cc1` gave TNF death inh -3, Mcl1-Bid inh 2, Bim-Mcl-1 -3, zVAD death inh 0, MCL1-BIM inh -5 and Mcl1-Noxa inh 78*.
For O=c1cccc2n1CC1CNCC2C1 (centres undefined) the results were MCL1-BIM inh 5.
